Reference: the supplement of paper PMC11732987, “Enantioselective OTUD7B fragment discovery through chemoproteomics screening and high-throughput optimisation” (Communications Chemistry, 2025)

Molecular target: USP16 (UniProt Q9Y5T5)
Assay: log2 ratio of Biotin-Ahx-Ub-VS probe labelling (fragment/DMSO); higher = less target engagement (more negative = stronger competition), active = hit call of the paper (q ≤ 0.05, log2 ratio ≤ -1)
Settings: compound concentration: 200 uM; treatment time: 3 h
Procedure, shortened: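 Triplicate samples of HEK293T lysate, 495 µg each, received fragment at 200 µM or vehicle for 3 h, followed by Biotin-Ahx-Ub-VS (0.5 µM final) for 1 h. After NeutrAvidin enrichment of labelled DUBs and LysC/trypsin digestion, peptides were run by diaPASEF LC-MS/MS. The values are average log2 fragment/vehicle ratios from global-median-normalised Spectronaut label-free quantities, tested by unpaired t-test on proteins having ≥2 unique peptides.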

Chain of USP16 (Q9Y5T5 whole entry, looked up, the tested form may be a part): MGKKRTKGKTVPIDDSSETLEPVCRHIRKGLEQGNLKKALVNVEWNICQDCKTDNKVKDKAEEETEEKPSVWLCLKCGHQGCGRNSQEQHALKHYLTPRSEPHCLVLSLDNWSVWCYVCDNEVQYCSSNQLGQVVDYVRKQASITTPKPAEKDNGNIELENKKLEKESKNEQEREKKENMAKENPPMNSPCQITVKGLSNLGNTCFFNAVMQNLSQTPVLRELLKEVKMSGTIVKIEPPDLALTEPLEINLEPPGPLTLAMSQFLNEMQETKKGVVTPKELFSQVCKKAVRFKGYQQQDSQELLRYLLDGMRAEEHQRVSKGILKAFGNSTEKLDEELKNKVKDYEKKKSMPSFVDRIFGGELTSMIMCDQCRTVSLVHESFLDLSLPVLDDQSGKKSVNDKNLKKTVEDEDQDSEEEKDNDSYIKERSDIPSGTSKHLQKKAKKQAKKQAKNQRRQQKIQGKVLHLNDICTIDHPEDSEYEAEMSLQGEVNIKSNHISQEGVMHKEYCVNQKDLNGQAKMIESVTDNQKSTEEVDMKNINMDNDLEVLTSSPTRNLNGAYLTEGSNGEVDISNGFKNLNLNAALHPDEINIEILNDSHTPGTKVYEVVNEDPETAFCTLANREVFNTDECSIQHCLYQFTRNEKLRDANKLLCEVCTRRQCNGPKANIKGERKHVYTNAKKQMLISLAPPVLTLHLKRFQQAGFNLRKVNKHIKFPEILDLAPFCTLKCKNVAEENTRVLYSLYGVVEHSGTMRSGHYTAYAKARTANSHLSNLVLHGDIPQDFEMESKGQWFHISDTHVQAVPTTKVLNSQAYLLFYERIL

log2 ratio of Biotin-Ahx-Ub-VS probe labelling, inactive:
Cl.O=C(CCl)N1CCC(n2nc3ccccc3n2)CC1 -0.441
Cc1cccc(C)c1NC(=O)CCl -0.0305
CCN(C(=O)CCl)C1CCS(=O)(=O)C1 (stereo not given) -0.707
Cl.O=C(CCl)N[C@H]1C[C@@H](n2cccn2)C1 0.0253
Cc1ccc2nnc(CNC(=O)CCl)n2c1 -0.0611
O=C(CCl)Nc1ccc(N2CCCC2=O)cc1 0.0122
Cl.O=C(CCl)NCc1ccnc(Oc2ccccc2F)c1 0.275
O=C(CCl)N1CCC(S(=O)(=O)c2ccc(F)cc2)CC1 0.341
Cl.O=C(CCl)N1CCn2ncc(O)c2C1 -0.0885
Cc1cccc(NC(=O)CCl)c1C -0.691
CCN(C(=O)CCl)C1CCCCC1 0.0695
O=C(CCl)NC1(c2ccc3c(c2)OCCO3)CCCC1 -0.316
O=C(CCl)N1CCN(C(=O)Nc2ccccc2)CC1 0.0643
O=C(CCl)NC(Cn1ccccc1=O)c1ccccc1 (stereo not given) -0.972
CC1CCc2onc(CNC(=O)CCl)c2C1 (stereo not given) 0.406
O=C(CCl)N1CCCCCC1c1ncon1 (stereo not given) -0.0478
Cc1cccc(N(CCC#N)C(=O)CCl)c1C -0.0303
O=C(CCl)Nc1ccccc1C(F)(F)F -0.0895
Cc1ccccc1OCC(=O)N1CCN(C(=O)CCl)CC1 -0.973
CN(C)C(=O)c1ccc(CNC(=O)CCl)cc1 0.0806
